# Results from ChEMBL document CHEMBL3988442, “University of Dundee, Small-Polar-MMV Screening Library” (2021).
# Screen size: about 48,000 compounds; about 13,000 (27%) showed an effect of 50% or more. The list shows a part of the results.
# Test system: Wolbachia pipientis
# Experiment: Anti-Wolbachia Cell-Based Screen
# Format: functional
# Set-up: scale not given: in the data most compounds retested in dose-response had high values
# Settings: 5 µM
row,SMILES,Percent Effect
1,Cc1cccc(CN2C[C@@H]3OCCN(C)[C@@H]3C2)n1,7.406%
2,COc1ccc(CCN)cc1-c1ccc(C(N)=O)cc1,-8.06%
3,CCN1CCOCC2(CCCN(C(=O)c3ccncc3F)C2)C1.O=C(O)C(F)(F)F (centres undefined),92.47%
4,Cl.Cl.c1cncc(COC[C@@H]2CCC[C@@]23CNCCO3)c1,86.08%
5,CCn1ccnc1CN1CCCN(C(=O)Cc2ccc(C)nc2)CC1,-2.19%
6,CCc1cc(CNCc2ccccc2N(C)C2CCN(C)CC2)on1,10.76%
7,CC[C@H]1CN2CC[C@H]1C[C@@H]2CNC(=O)Nc1cc(OC)cc(OC)c1,-7.573%
8,COc1c(CNCCc2c[nH]c3ccccc23)c(C)nn1C,86.16%
9,CN1CCCC(c2ccc(N3CCOCC3)cn2)C1.Cl (centres undefined),96.78%
10,Cc1ccc2c(c1)C1(CCNCC1)CC2NC(C)C.Cl.Cl (centres undefined),-0.3898%
11,Cc1cccc(CN2C(=O)C[C@H]3[C@@H]2CCN3Cc2ccco2)n1.O=C(O)C(F)(F)F.O=C(O)C(F)(F)F,95.2%
12,CCS(=O)(=O)N1CCc2c(COCCN(C)C)cncc2C1.O=C(O)C(F)(F)F.O=C(O)C(F)(F)F,97.71%
13,CC(Cc1ccccn1)N(C)Cc1ccc2c(c1)CCO2 (centres undefined),27.39%
14,CC1CCN(CC(=O)N(Cc2ccccc2)Cc2nccs2)C1=O (centres undefined),108.7%
15,Cc1ncsc1CN1CCO[C@H]2[C@H](Oc3ccccn3)CC[C@@H]21.O=C(O)C(F)(F)F.O=C(O)C(F)(F)F,-5.284%
16,CCN(Cc1cccnc1)CC1CCCO1 (centres undefined),-10.66%
17,O=C(COc1ccc(Cl)cc1Cl)N1CCCSCC1CN1CCOCC1 (centres undefined),-6.318%
18,CN1C[C@H]2N(c3ncccn3)CCC[C@@]2(C(=O)NCC2CC2)C1.O=C(O)C(F)(F)F,104.5%
19,O=S1(=O)CCC(n2cc(C3=CCN(CCn4cccc4)CC3)cn2)C1 (centres undefined),-6.845%
20,CN(C)CCN1CCN(CC2CC2)c2ncccc2C1,104.8%
21,CCOC[C@H]1CC[C@H]2[C@H](CCN2Cc2c(C)noc2C)O1.O=C(O)C(F)(F)F,4.615%
22,O=S1(=O)N(c2ccccc2)C[C@H](O)[C@]12CCNC2,107%

row,SMILES,Percent Effect
1,CCN1CCN(C(=O)Cc2ccc(S(=O)(=O)C(F)F)cc2)CC1,-2.606%
2,CCN1CCCC12CCCN(c1ncccn1)C2.O=C(O)C(F)(F)F (centres undefined),1.763%
3,CCOc1ccc(C2SCC(=O)Nc3c2c(=O)[nH]n3C(CC)CC)cc1 (centres undefined),117.7%
4,CN1CCN(C(=O)c2cn(Cc3ccccc3)c3ncccc23)CC1,129.1%
5,CNC(=O)[C@@]12CCCN(c3ncccn3)[C@@H]1CN(C)C2.O=C(O)C(F)(F)F,-0.06284%
6,CCOCC(O)CN1CCN(C(=O)Cc2ccc3c(c2)CCO3)CC1 (centres undefined),-9.69%
7,CCc1ccc2ncn(Cc3ncc[nH]3)c(=O)c2c1,108.2%
8,CCN1CCc2c(CNC(=O)c3nccn3C)cncc2C1.Cl.Cl.Cl,11.07%
9,NC(=O)CN1CCCN(C(=O)Cc2ccc(F)c(Br)c2)CC1,-2.154%
10,CC[C@H](N)Cn1nc(-c2cccs2)oc1=O.Cl,-4.464%
11,CC[C@H]1CN2CC[C@H]1C[C@@H]2CNC(=O)Nc1cccc(C(F)(F)F)c1,-2.454%
12,CN(C)CCN1CCO[C@H]2CN(Cc3ccccn3)C[C@H]21.O=C(O)C(F)(F)F.O=C(O)C(F)(F)F.O=C(O)C(F)(F)F.O=C(O)C(F)(F)F,10.34%
13,Cc1cnn(CC(C)NCC(=O)NC2CCOCC2)c1 (centres undefined),1.556%
14,Cl.O=C(Cc1ccc(F)cc1)N1CCN(CC(O)C2CC2)CC1 (centres undefined),-12.59%
15,O=C(Cc1cccs1)N1C[C@@H]2OCCN(CC3CCCO3)[C@@H]2C1.O=C(O)C(F)(F)F (some centres undefined),-0.9645%
16,CCCSCC(=O)N1C[C@H]2CC[C@@H]1CN(Cc1cccnc1)C2,-15.35%
17,Cc1cc(CN2CC[C@H]3[C@H]2CCN3C)oc1C.O=C(O)C(F)(F)F.O=C(O)C(F)(F)F,2.968%
18,Cl.NC(CC1CCCCC1)c1ccccc1 (centres undefined),-2.613%
19,CC(C)c1cc(C(=O)N2CCN(C)[C@@H]3CS(=O)(=O)C[C@@H]32)no1,-18.46%
20,Cc1cc(CC(=O)N2CCN(CC(C)C)[C@@H]3CS(=O)(=O)C[C@@H]32)ccc1F,-16.98%
21,COc1ccc(CN2C[C@H]3CN(c4cncnc4)C(=O)[C@H]3C2)cc1.O=C(O)C(F)(F)F,-6.592%
22,COc1nc(N2CCNCC2)ncc1Br,-8.9%
